The results in this text go back to PubChem BioAssay (NCI).

This is part of a sample that, as a whole, favours compounds with a hit. Of some 83,000 tested, about 20% had one in any assay.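 Note: values are percent growth. 100 is the growth of untreated cells, values between 100 and 0 indicate rising inhibition; between -100 and 0 indicates cell death.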 Active and inactive are the calls of the source.

The assay concerns MCF7 breast. The assay can be described thus: NCI-60 one-dose screen, 48 h (100 = growth as untreated, 0 = no growth, -100 = all killed). The following applies: 10 µM unless noted. Here is the method:
Growth inhibition of the MCF7 human tumor cell line is measured as a screen for anti-cancer activity. Cells are grown in 96 well plates and exposed to the test compound for 48 hours. Compounds are tested at a single concentration, which is 10^-5 M for most compounds. The reported endpoint is percent growth (GI% or GIPRCNT), where numbers from 0 - 100% represent growth inhibition, and numbers from -100% - 0 represent cell death. For example, a value of 40 represents 60% growth inhibition. A value of 0 means no net growth occurred over the course of the experiment. A value of -40 indicates 40% of cells at the beginning of the experiment died by the end of the experiment. A value of -100 means all cells are dead at the end of the experiment.
NCI-60 Human Tumor Cell Lines Screen was performed using the standard one-dose NCI protocol, which is described in more detail at https://dtp.cancer.gov/discovery_development/nci-60/default.htm.
Compounds with GIPRCNT values below 10 were considered active. Activity score was based on GIPRCNT using the following formula: […]
Score is 0 for GIPRCNT values of 100 or above, 50 for GIPRCNT values of 0, and 100 for GIPRCNT values of -100.
Consider `O=C(O)CCCN1C(=O)/C(=C/c2cn(-c3ccccc3)nc2-c2ccc([N+](=O)[O-])cc2)SC1=S`, for which the growth was 52.3% (inactive).
As for `CC(=O)c1c(C)nc(SCC(=O)Nc2cccc(O)c2)n1-c1ccc(Cl)cc1`, the figure is 91.1% (inactive); as for `COc1cccc(CNc2ccc3ncnc(Nc4ccc(F)c(Cl)c4)c3c2)c1`, 65.2% (inactive).
With `O=C(Nc1ccccc1O)c1ccc(CNC(=O)c2sccc2Nc2ccnc(C(F)(F)F)c2)cc1` the figure was 30.1% (inactive); with `C#CCNC(=O)[C@H](CC)[C@H]1CC[C@H](C)[C@H]([C@@H](C)[C@H](O)[C@H](C)C(=O)[C@H](CC)C2O[C@]3(C=CC(=O)[C@]4(CC[C@@](C)([C@H]5CC[C@](O)(CC)[C@H](C)O5)O4)O3)[C@H](C)C[C@@H]2C)O1` (stereo not given in full), 24% (inactive).
As for `CCCn1cc2c(=O)nc3sc(Cc4ccccc4)c(C)n3c2n1`, the figure is 91.6% (inactive).
With `CCC(C(=O)[C@@H](C)[C@@H](O)[C@H](C)[C@@H]1O[C@@H]([C@@H](CC)C(=O)ONC(=O)c2ccccc2)CC[C@@H]1C)[C@H]1O[C@]2(C=CC(=O)[C@]3(CC[C@@](C)([C@H]4CC[C@](O)(CC)[C@H](C)O4)O3)O2)[C@H](C)C[C@@H]1C` (stereo not given in full), the growth is 3.51% (active).
As for `CCN1CCN(C(=O)[C@]23CCC(C)(C)C[C@@H]2C2=CC[C@@H]4[C@@]5(C)CCC(=O)C(C)(C)[C@@H]5CC[C@@]4(C)[C@]2(C)CC3)CC1`, the figure is 39.9% (inactive); as for `CCOC(=O)c1cc2c(n1Cc1cc(OC)c(OC)c(OC)c1)-c1nc(N)sc1CCC2`, 27.6% (inactive).
As for `N=C(N)c1ccc(-c2ccc(-c3ccc(Cl)c(Cl)c3)s2)nc1`, the figure is -64.6% (active).
With `C=CCN=c1sc2c(n1NC(=O)c1cc3ccc1CCc1ccc(cc1)CC3)C(=O)c1ccccc1C2=O` the figure was -62.8% (active); with `CCOC(=O)n1cc(-c2nonc2-c2cn(C(=O)OCC)c3ccc(Br)cc23)c2ccccc21`, 69.6% (inactive).
Regarding `COC(=O)c1c2c(c(C)[n+]([O-])c1C)C(=O)C(NCc1cccc(OC)c1)=CC2=O`, the growth was 0.247% (active).
In the case of `CCc1ncnc2c1ccn2C(C)c1ccc(OC)c(F)c1` (stereo not given), the growth is 33.4% (inactive).
As for `C=CCn1c(SCC(=O)Nc2ccc(C(=O)/C=C/c3ccc(Cl)cc3)cc2)nnc1-c1ccc(Br)cc1`, the figure is 13.4% (inactive).
As for `O=C(Nc1nc2cc(C(=O)N3CCN(C(c4ccccc4)c4ccccc4)CC3)ccc2o1)c1ccc(NC2CCCCC2)c([N+](=O)[O-])c1`, the figure is 50.2% (inactive); as for `O=C(NCc1ccc(Cl)cc1Cl)C1CCC(=O)N1c1cccs1` (stereo not given), 88% (inactive).
On to `COc1ccc(-c2noc(C(=O)O)c2-c2cc(OC)c(OC)c(OC)c2)cc1`, for which the growth is 18.9% (inactive).
With `COc1cc(-c2nccc3[nH]c(-c4ccc5cc[nH]c5c4)nc23)cc(OC)c1OC` the figure was 2.12% (active); with `OCCn1cc(-c2nc(-c3c[nH]c4ncccc34)cs2)c2cc(F)ccc21`, 48.1% (inactive).
As for `O=S(=O)(NCCNc1nccc(-c2c(-c3ccc(F)c(O)c3)nc3sccn23)n1)c1ccc(O)cc1`, the figure is 27.6% (inactive); as for `CCn1cc(C(=O)O)c(=O)c2cc(F)c(N3CCN(CC(=O)Nc4ccc(S(=O)(=O)Nc5nccc(C)n5)cc4)C(C)C3)c(F)c21` (stereo not given), 96.7% (inactive); as for `Cc1cc(N2CCN(CC(=O)Nc3ccc4c(ccn4C)c3)CC2)nc(N2CCCCCC2)n1`, 77.9% (inactive).
With `CC1=C2[C@@H](CC1)[C@]1(C)O[C@@](C(C)C)(C[C@H]1OC(=O)[C@H](C)O)[C@H]2OC(=O)/C=C/c1ccccc1` the figure was 81.6% (inactive); with `Cc1cc(N2CCN(CCNc3ccnc4cc(Cl)ccc34)CC2)nc(N2CCOCC2)n1`, 53.3% (inactive); with `O=C1/C(=C/c2cn(-c3ccccc3)nc2-c2ccccc2)SC(=S)N1C1CCCCC1`, 86.2% (inactive).
Take `Cc1c2cnccc2c(C)c2c1c1cc(C#N)ccc1n2C`: the growth is -12.2% (active).
With `COc1cc2nc3cc([N+](=O)[O-])ccc3c(NCCNCC(C)O)c2cc1OC` (stereo not given) the figure was -13.3% (active); with `O=C(Nc1nc2ccccc2s1)c1ccc(F)cc1`, 68.1% (inactive).
As for `Fc1cccc(Oc2ccc(Nc3ncnc4ccc(OCCCN5CCOCC5)cc34)cc2Cl)c1`, the figure is 50.4% (inactive); as for `C=C1C(=O)O[C@H]2[C@H]1CC/C(COC(=O)/C=C\C(=O)NCc1ccc(Cn3c(=O)sn(CCI)c3=O)cc1)=C\CC[C@@]1(C)O[C@@H]21`, 24.8% (inactive); as for `O=c1scc(-c2ccc(C(F)(F)F)cc2)s1`, 64.9% (inactive).
Regarding `COC1/C=C/OC2(C)Oc3c(C)c(O)c4c(O)c(c(/C=N/Nc5ccc([N+](=O)[O-])cc5[N+](=O)[O-])c(O)c4c3C2=O)NC(=O)C(C)=C/C=C/C(C)C(O)C(C)C(O)C(C)C(OC(C)=O)C1C` (stereo not given), the growth was 36.6% (inactive).
With `Cc1cn(-c2cc(NC(=O)c3cncc(C#Cc4cnc(N)c5ncccc45)c3)cc(C(F)(F)F)c2)cn1` the figure was 73.9% (inactive); with `COc1ccc(Nc2ncc(Br)c(NCCCNC(=O)c3cccs3)n2)cc1`, 42.9% (inactive).
With `COc1ccc(/C=C/C(=O)c2ccc(Nc3ccnc4cc(Cl)ccc34)cc2)cc1` the figure was 76.2% (inactive).
For the molecule `Fc1ccc(CNc2c3ccccc3nc3ccccc23)c(F)c1`, the growth is 10.2% (inactive).
With `Nc1c(C(=O)Nc2ccncc2)sc2nc3c(cc12)C(O)CCC3` (stereo not given) the figure was 93.8% (inactive); with `O=C1C(Cl)=C(Nc2ccc(S(=O)(=O)N3CCOCC3)cc2)C(=O)c2ccccc21`, 58.9% (inactive).
In the case of `O=C(NNC(=O)c1ccc(NC(=O)c2ccccn2)cc1)Nc1ccc([N+](=O)[O-])cc1`, the growth was 95.7% (inactive).
